Among the data in PubChem BioAssay (EPA / NIEHS) are outcome and AC50 values, retold here.

Broadly, the AC50 is the midpoint of the concentration-response curve, whichever way the signal moves.

Results filed as inconclusive are left out. Calls of active or inactive are those of the source. How the source made its calls, unless noted: active means hit-call score of the fitted dose curve at least 0.9, where 1 is the maximum; inactive means score below 0.9.

Experiment [1] can be described thus: CCTE_Shafer_MEA_acute_AB: CCTE's Alamar Blue Assay for Cytotoxicity in the Neural Acute Assay, Shafer Lab (AID 2284069; active means hit-call score of the fitted dose curve at least 0.9, where 1 is the maximum;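 further: active compounds lower the viability signal compared with DMSO wells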). The method, boiled down:
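Read-out: resazurin fluorescence (ex 544, em 590 nm) after CTB reagent at 1:6 dilution in fresh media. Cells: primary rat cortical neuron networks, DIV 13 or 15, chemically exposed on MEA plates; DMSO as negative control/baseline.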
(Alamar Blue is a resazurin reagent that responds to reducing activity.)

The nature of experiment [2]: CCTE_Shafer_MEA_acute_LDH: CCTE's Lactate Dehydrogenase Assay for Cytotoxicity in the Neural Acute Assay, Shafer Lab (AID 2284086; active means hit-call score of the fitted dose curve at least 0.9, where 1 is the maximum;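 further: active means LDH release rises above DMSO vehicle level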). Put shortly:
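LDH absorbance at 490 nm in medium taken right after 40-min compound exposure; rat primary cortical neuron networks on MEA plates, days post-plating 13 or 15. Increase over DMSO baseline scored as cytotoxicity.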

A short description of experiment [3]: CCTE_Shafer_MEA_dev_AB: CCTE's Alamar Blue Assay for Cytotoxicity in the Neural Network Formation Assay, Shafer Lab (AID 2284083; active means hit-call score of the fitted dose curve at least 0.9, where 1 is the maximum;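 further: resazurin reduction fluorescence as viability of cultured neurons; twelve days of exposure from plating with re-dosing on DIV 5 and 9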). Put shortly: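 Rat cortical primary cultures, 1.5 x 10^5 cells/well on MEA; continuous compound exposure over 12 days of network development, re-dosed with full medium change DIV 5 and 9. Alamar Blue fluorescence; loss of signal = cytotoxicity vs DMSO baseline.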

Experiment [4] can be described thus: CCTE_Shafer_MEA_dev_mutual_information_norm: CCTE's Neural Network Formation Assay for Mutual Information Normalization, Shafer Lab (AID 2284091).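 On AC50: mutual information between electrodes summarised as area under curve across four recording days; potency is for a decrease in mutual information relative to DMSO.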 The method, boiled down: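 Neurons from rat cortex were seeded at 1.5 x 10^5 cells/well onto PEI-coated MEAs in a laminin drop, then exposed to compound from day 0 for twelve days. Network recordings on four days gave mutual information, summarised by AUC relative to DMSO.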

The nature of experiment [5]: CCTE_Shafer_MEA_dev_correlation_coefficient_mean: CCTE's Neural Network Formation Assay for Mean Correlation Coefficient, Shafer Lab (AID 2284093).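 On AC50: well mean pairwise spike train correlation integrated as AUC over recording days 5 to 12; potency fitted for loss of correlation relative to DMSO vehicle wells.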 Put shortly:
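Rat cortical cultures, 1.5 x 10^5 cells/well, dosed from day 0 for 12 days. Spontaneous spikes recorded DIV 5/7/9/12; electrode-pair correlation coefficients averaged, AUC taken. Fit in loss direction vs DMSO.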

Experiment [6] is described as follows: IUF_NPC1b_proliferation_BrdU_72hr: Leibniz Research Institute for Environmental Medicine (IUF) 72-hour Neural Progenitor Cell Bromodeoxyuridine (BrdU) Proliferation Assay (NPC1b) (AID 2284207). The method, boiled down:
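Luminescent BrdU ELISA measured DNA synthesis during the last 16 h of a 72 h exposure of primary human neural progenitor spheres grown with EGF and FGF. Signal was fitted relative to DMSO controls.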

Experiment [7] in a line: UKN2_HCS_IMR90_neural_migration: University of Konstanz (UKN) Leist Lab Neural Crest Cell Migration Assay in human induced IMR90 Pluripotent Stem Cells (UKN2) (AID 2284204). The note with it: actives raise or lower the signal. The method, boiled down:
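Stopper-exclusion migration (cMINC), human iPSC-derived neural crest cells; N2-S + EGF/FGF; compound added 24 h post-stopper removal, 24 h exposure. Readout: calcein-AM/Hoechst 30 min, HCS fluorescence imaging; bidirectional fitting, DMSO baseline.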

A short description of experiment [8]: UKN5_HCS_SBAD2_cell_viability: Viability Assessment in the University of Konstanz (UKN) Leist Lab Neurite Outgrowth Assay in human iPSC-derived immature Dorsal Root Ganglia Neurons (UKN5) (AID 2284056). The method, boiled down:
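iPSC-derived immature peripheral neurons (SBAD2) seeded on Matrigel with CHIR99021, SU5402 and DAPT, dosed 1 h later for 24 h. Viability from Hoechst H-33342 and calcein-AM live staining, high-content imaging; bidirectional fit versus DMSO.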

Experiment [9] in a line: UKN5_HCS_SBAD2_neurite_outgrowth: University of Konstanz (UKN) Leist Lab Neurite Outgrowth Assay in human iPSC-derived immature Dorsal Root Ganglia Neurons (UKN5) (AID 2284070). The conditions noted are these: actives raise or lower the signal. The method, boiled down:
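Cryopreserved SBAD2 peripheral neurons were seeded at 100.000 cells/cm2 in N2-S/KSR medium containing CHIR99021, SU5402 and DAPT, then exposed to compounds for 24 h. Neurite area from calcein-AM high-content imaging was fitted bidirectionally against DMSO.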

A short description of experiment [10]: UKN4_HCS_LUHMES_neurite_outgrowth: University of Konstanz (UKN) Leist Lab Neurite Outgrowth Assay in human LUHMES cells (UKN4) (AID 2284206). The conditions noted are these: actives raise or lower the signal. Put shortly: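 Read-out: calcein-AM neurite area by high-content fluorescence imaging, with Hoechst H-33342 viability counterstain, after 24 h chemical exposure of day-2 differentiated LUHMES cells. Activity fitted bidirectionally against DMSO baseline.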

As to `Oc1c(Cl)cc(Cl)cc1Sc1cc(Cl)cc(Cl)c1O`, the compound was called inactive in experiment [1] and in experiment [2].

As to `CN(Cc1cnc2nc(N)nc(N)c2n1)c1ccc(C(=O)N[C@@H](CCC(=O)O)C(=O)O)cc1`, the values for the AC50 in experiment [3], in experiment [4] and in experiment [5] were 38.9 nM (active), 19.1 nM (active) and 18.9 nM (active), respectively.

As for `CC(=O)Nc1ccc(O)cc1`, the compound was classed as inactive in experiment [1], in experiment [3], in experiment [2], in experiment [4], in experiment [5] and in experiment [6].

With `O=P(O)(O)CCC(F)(F)C(F)(F)C(F)(F)C(F)(F)C(F)(F)C(F)(F)F`, the compound was called inactive in experiment [3], in [4] and in experiment [5].

`C=CC(F)(F)C(F)(F)C(F)(F)C(F)(F)F`: the outcome in experiment [3], in experiment [4] and in experiment [5] was inactive.

For the compound `O=C(C=C(O)C(F)(F)F)C(F)(F)F`, the call in experiment [4] and in experiment [5] was inactive.

For the compound `CC(C)c1c(C(=O)Nc2ccccc2)c(-c2ccccc2)c(-c2ccc(F)cc2)n1CC[C@@H](O)C[C@@H](O)CC(=O)O`, the AC50 was 25.8 nM (active) in [3], 7.93 nM (active) in experiment [4], 8.05 nM (active) in experiment [5] and 1.7 µM (active) in experiment [6]. Also, in [7], the outcome was inactive.

Take `FCOC(C(F)(F)F)C(F)(F)F`: the compound was classed as inactive in experiment [3], in [4] and in experiment [5].

As for `O=CC(F)(F)C(F)(F)C(F)(F)F`, the result in experiment [3], in experiment [4] and in experiment [5] was inactive.

For the compound `Nc1ccn([C@@H]2O[C@H](CO)[C@@H](O)C2O)c(=O)n1` (some centres not stated), the compound was classed as inactive in experiment [8], in experiment [7] and in [10]. Further, the AC50 in experiment [9] is 0.611 µM (active); in [3] it was 969 nM (active); in experiment [4], 74.4 nM (active); in [5] it was 91.9 nM (active).

On to `CCCCc1oc2ccccc2c1C(=O)c1cc(I)c(OCCN(CC)CC)c(I)c1`, for which the compound was called inactive in [1] and in [2].

In the case of `O=C(F)C(F)(F)C(F)(F)C(F)(F)C(F)F`, the compound was called inactive in experiment [3], in experiment [4] and in experiment [5].

In the case of `CCCCCCCCCCCC`, in experiment [2], the compound was called inactive.

With `FC(F)=C(F)C(F)(F)C(F)(F)C(F)(F)C(F)F`, the compound was called inactive in experiment [4] and in experiment [5].

With `CN(C)CCOC(c1ccccc1)c1ccccc1`, the compound was classed as inactive in experiment [1], in experiment [3], in experiment [2] and in experiment [4]. In [5], the half-maximal activity concentration (AC50) is 15500 nM (active).

`O=C(O)CCC(F)(F)C(F)(F)C(F)(F)C(F)(F)C(F)(F)F`: the call in experiment [4] and in [5] was inactive.

With `O=C(F)C(F)(F)C(F)(F)C(F)(F)C(=O)F`, the result in experiment [3], in [4] and in experiment [5] was inactive.

Turning to `CCC(C)c1ccccc1O` (configuration not stated), in experiment [1], the result was inactive.

Consider `N=C(N)c1ccc(OCCCCCOc2ccc(C(=N)N)cc2)cc1`, for which the call in experiment [1] and in [2] was inactive.

Regarding `O=C(CCCN1CCC(O)(c2ccc(Cl)cc2)CC1)c1ccc(F)cc1`, the AC50 was 55.6 µM (active) in experiment [8]; 20.2 µM (active) in experiment [9]; 163 nM (active) in [4]; 1740 nM (active) in experiment [5]; 13.1 µM (active) in experiment [10]. Besides, the outcome in experiment [3], in experiment [2], in [7] and in experiment [6] was inactive.
